In the supplement of paper PMC7724964:
± gives the standard deviation of the averaged measurements.

molecular target: UBA52 1-76 Ubiquitin (domain begin residue: 1, domain end residue: 76), P62987; assay: phage ELISA signal ratio (GST-PRM binding over GST background); higher = stronger binding of peptide-phage to the PRM
Outline: (§1)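 Each value is the phage ELISA signal on the glutathione S-transferase (GST)-domain fusion divided by the signal on GST alone. Human peptide recognition domains were expressed in 96-well plates, fused to the C-terminus of GST, and selected against an M13 phage library carrying randomized, cysteine-free, glycine-flanked hexadecapeptides on the gene-8 major coat protein. After five selection rounds, approximately 48 individual clones from rounds 4 and 5 were tested by phage ELISA, and positive clones were sequenced.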

Point of comparison: DLHYDWSLEYWTSLLQ, “phage ELISA signal ratio” value 17.2. Against it:
- MTVVEWWTDAQIAEWM — lower, 12.5
- EHMWDAQMWEWSWWDL — lower, 15.1
- EMWVFTPAEWFQIYLN — lower, 16.2

Molecular target: T1, TSG101 1-145 UEV (domain begin residue: 1, domain end residue: 145), Q99816
T1 chain: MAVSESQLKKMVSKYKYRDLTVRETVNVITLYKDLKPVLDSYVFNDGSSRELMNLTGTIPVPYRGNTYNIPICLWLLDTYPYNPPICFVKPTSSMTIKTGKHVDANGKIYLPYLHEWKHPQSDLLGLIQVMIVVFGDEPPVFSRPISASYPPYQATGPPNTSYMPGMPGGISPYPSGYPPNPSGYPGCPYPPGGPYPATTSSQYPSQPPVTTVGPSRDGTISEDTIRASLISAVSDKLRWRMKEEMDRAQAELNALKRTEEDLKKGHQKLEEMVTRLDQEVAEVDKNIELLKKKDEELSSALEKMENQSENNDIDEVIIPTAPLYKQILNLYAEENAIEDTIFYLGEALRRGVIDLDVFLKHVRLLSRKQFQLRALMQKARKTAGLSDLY
Assay: as above
Outline: as §1

Point of comparison: VSDLWWNPTWSSQETI, “phage ELISA signal ratio” value 9.75. Against it:
- YLWFSPAPSAPIWQWV — lower, 5.56
- TDFTYAHAYNPHFIVS — lower, 5.82
- GPLHPTAPVWENMLKY — higher, 15.7
- MQEAPYNPAWMEVPEL — higher, 27.7
- YQPNMASAPEWVWESH — higher, 29.4
- NFNYPEQMYSYNPHWI — higher, 20.4 ± 0.54

molecular target: UBE2V2 1-145 UQ_con (domain begin residue: 1, domain end residue: 145), Q15819; assay: as above
Sequence (Q15819 whole entry): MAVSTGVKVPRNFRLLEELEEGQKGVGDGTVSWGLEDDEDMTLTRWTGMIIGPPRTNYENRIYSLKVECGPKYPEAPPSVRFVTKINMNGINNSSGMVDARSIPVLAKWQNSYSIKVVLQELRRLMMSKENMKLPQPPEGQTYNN
Outline: as §1

Point of comparison: DRNAEMAIRQYFMYHE, “phage ELISA signal ratio” value 8.43. Against it:
- FEHLEYSHPYLWEMYF — lower, 5.45
- TNSMPQWAQSQLAMYR — higher, 21.3
- SLEWWNDISHPYWWHQ — lower, 6.28
- QVGWWMELDHPFWWHQ — higher, 8.59
- YIDYTFFEDGYYRVIE — lower, 5.72

molecular target: UBR5 2391-2453 PABP (domain begin residue: 2391, domain end residue: 2453), O95071; assay: as above
Sequence (O95071 whole entry): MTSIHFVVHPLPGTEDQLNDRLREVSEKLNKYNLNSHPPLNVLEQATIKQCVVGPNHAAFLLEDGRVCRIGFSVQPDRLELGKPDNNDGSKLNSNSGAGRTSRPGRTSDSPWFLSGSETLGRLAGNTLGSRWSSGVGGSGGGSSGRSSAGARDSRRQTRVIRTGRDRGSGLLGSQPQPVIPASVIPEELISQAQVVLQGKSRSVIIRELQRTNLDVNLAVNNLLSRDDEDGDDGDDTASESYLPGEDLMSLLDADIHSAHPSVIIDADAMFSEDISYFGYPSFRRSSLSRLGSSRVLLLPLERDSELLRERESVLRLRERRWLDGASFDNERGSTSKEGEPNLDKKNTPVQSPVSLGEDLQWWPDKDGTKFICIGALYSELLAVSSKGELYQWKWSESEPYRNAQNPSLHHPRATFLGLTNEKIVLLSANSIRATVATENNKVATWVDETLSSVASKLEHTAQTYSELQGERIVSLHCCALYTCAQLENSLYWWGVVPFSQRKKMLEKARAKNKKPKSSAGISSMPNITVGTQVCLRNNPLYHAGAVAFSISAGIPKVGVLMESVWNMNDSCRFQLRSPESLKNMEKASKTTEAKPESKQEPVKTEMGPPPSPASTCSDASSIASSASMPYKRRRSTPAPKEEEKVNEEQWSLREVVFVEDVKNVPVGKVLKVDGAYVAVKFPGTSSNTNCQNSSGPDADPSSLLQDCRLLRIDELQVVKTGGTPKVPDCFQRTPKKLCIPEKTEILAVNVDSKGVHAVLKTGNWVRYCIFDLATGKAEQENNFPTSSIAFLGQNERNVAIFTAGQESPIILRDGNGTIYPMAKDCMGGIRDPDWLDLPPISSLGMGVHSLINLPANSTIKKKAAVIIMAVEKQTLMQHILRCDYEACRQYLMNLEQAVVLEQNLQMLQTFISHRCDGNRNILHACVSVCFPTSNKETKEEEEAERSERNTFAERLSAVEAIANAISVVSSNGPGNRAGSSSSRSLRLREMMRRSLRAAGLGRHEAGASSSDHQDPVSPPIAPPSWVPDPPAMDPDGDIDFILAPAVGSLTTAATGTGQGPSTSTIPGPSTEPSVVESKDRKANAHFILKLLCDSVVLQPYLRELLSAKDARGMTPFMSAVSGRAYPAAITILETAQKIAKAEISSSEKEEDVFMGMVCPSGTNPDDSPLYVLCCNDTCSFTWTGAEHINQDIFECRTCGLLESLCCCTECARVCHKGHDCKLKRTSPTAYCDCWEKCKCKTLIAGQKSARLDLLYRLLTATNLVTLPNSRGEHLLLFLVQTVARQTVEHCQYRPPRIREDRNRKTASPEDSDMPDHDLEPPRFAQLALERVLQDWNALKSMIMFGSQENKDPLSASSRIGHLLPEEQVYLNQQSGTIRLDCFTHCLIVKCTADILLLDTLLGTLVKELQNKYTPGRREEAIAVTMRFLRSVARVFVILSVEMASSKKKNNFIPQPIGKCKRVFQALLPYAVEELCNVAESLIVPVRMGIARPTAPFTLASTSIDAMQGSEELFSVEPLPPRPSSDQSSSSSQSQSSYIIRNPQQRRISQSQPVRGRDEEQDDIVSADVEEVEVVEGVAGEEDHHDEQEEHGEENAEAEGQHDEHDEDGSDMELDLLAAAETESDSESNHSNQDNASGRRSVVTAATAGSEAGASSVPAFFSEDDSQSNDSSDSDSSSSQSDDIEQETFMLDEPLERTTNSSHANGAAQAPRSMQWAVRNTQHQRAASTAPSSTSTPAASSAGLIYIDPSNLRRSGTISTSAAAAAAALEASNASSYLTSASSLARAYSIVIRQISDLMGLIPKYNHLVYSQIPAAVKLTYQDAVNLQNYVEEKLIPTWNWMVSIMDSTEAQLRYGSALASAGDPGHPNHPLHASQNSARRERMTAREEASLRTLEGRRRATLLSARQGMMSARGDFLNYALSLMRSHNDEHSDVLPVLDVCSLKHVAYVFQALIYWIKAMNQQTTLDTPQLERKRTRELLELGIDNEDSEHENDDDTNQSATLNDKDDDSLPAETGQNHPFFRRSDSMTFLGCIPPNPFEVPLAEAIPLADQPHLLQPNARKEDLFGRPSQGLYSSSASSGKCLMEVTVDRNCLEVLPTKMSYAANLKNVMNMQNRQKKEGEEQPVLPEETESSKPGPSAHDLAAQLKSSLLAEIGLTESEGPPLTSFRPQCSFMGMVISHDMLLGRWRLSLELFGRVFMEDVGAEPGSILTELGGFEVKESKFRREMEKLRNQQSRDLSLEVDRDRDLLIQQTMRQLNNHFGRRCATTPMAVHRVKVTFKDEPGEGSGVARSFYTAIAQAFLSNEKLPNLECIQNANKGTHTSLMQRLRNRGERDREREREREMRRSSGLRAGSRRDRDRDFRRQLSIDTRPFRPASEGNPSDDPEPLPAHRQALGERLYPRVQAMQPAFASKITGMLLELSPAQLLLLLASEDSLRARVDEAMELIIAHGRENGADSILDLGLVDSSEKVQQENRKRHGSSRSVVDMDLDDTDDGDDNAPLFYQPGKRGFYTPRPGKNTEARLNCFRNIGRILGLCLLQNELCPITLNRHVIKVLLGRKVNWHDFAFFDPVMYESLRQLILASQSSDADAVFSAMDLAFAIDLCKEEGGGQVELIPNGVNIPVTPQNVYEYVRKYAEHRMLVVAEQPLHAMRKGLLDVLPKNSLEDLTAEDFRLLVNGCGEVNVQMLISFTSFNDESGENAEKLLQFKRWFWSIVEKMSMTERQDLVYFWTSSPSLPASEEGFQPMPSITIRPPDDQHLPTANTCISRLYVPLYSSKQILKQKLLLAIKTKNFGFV
Outline: as §1

Point of comparison: AWSMLDIANIKPWNPM, “phage ELISA signal ratio” value 18.4. Against it:
- MDVAAQPWIPIVPPEG — higher, 28.6
- SQLSIMSLEAAPFTWE — lower, 10.5
- VLDINAQPFHQSGFNH — higher, 25.7
- SKELSVNAIPFDPHWY — lower, 4.24
- NNQVMNVNATPYYWPT — higher, 19.4
- MNIDAREWSPASWEVH — lower, 3.6
- QMNVQAQEWWPAHMTF — higher, 18.6
- KLDVFAVPFLSSQHEY — higher, 22.6
- TGVEMMSYKAKPFYPE — lower, 7.69
- DDIWPVSAVHAQPFMV — higher, 21.2
- ALSMSAEPFHPMVNYV — higher, 30.1
- EWQWHNSVDWVPHKAT — lower, 12.4
- ELSIWADAFQPHWHKV — higher, 21.8
- LSYESAPWWPHMPAEF — lower, 13.2
- EFLNVMAPSWVDITEW — lower, 16.9
- YGMSIDASSFVPYEFW — lower, 17.8
- EWGSGWLNFQAAEFIV — lower, 8.2
- LSVAAPMFVPNNAVVS — lower, 5.76
- VMTLSPHATPYYPQMQ — lower, 5.69
- EALNIFSPMWEPQYVV — higher, 19.5

Molecular target: T2, UQCRB 8-111 UCR_14kD (domain begin residue: 8, domain end residue: 111), P14927
T2 chain: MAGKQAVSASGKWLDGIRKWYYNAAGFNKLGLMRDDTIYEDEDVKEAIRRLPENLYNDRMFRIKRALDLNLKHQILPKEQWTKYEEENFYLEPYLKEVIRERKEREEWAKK
Assay: as above
Outline: as §1

Point of comparison: VLPDWMAQHAWEWTGH, “phage ELISA signal ratio” value 23.9. Against it:
- FMDMWHWQQLEDYMFL — lower, 4.85

Molecular target: T3, UEVLD 1-145 UEV (domain begin residue: 1, domain end residue: 145), Q8IX04
T3 chain: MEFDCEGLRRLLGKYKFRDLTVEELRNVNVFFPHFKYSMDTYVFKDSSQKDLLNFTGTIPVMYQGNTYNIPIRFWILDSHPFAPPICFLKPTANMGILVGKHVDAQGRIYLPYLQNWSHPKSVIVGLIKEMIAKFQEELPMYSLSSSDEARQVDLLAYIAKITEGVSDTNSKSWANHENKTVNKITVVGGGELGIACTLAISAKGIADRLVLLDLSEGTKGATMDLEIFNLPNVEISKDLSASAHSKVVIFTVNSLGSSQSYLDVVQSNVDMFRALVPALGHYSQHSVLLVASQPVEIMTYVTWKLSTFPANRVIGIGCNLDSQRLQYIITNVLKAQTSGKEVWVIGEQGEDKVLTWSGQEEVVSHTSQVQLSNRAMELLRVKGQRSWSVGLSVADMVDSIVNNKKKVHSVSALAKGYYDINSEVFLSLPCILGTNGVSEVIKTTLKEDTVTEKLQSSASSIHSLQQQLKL
Assay: as above
Outline: as §1

Point of comparison: EQDQDLEYRMHMEKWW, “phage ELISA signal ratio” value 19.8. Against it:
- FDWRETLWESSQWMIA — higher, 22.7
- EDHWWIASMWRDQAVQ — lower, 18.1
- HQWQGDWDHEHIMMYW — higher, 24.1
- VPWSENQEWQWIFEAV — higher, 29.3
- EFEWIDHFLGNMESGL — lower, 8.99
- ERFTLFQSSMDSILMF — higher, 26
- LDWRMAPEWQWITHHL — lower, 3.3
- WRQDLETESLMQWFLW — lower, 15.2
- APFTLWESSMEALGEL — higher, 23.3
- LGQQYQMWEYMASLYN — lower, 11.4
- MSQDWPWPDLSWFDEP — lower, 7.15

molecular target: U2AF2 372-475 RRM_1 (domain begin residue: 372, domain end residue: 475), P26368; assay: as above
Sequence (P26368 whole entry): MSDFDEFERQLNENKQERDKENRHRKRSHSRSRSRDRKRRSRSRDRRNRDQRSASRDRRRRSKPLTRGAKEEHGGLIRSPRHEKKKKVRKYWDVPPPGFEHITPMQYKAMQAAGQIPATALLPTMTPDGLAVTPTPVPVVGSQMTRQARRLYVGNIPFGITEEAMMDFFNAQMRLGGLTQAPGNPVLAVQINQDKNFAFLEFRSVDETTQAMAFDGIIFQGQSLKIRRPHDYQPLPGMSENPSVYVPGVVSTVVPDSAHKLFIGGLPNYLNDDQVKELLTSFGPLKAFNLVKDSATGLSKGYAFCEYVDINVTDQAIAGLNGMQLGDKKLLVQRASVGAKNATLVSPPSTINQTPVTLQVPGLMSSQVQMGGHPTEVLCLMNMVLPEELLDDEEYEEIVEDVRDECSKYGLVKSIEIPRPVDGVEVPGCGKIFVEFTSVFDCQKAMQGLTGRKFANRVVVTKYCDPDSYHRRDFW
Outline: as §1

Point of comparison: FDRWESRRQSIGLELS, “phage ELISA signal ratio” value 8.37. Against it:
- FDKWEQRRSVPMGQVQ — lower, 3.6
- FSRWEQRQMQSVGGAG — lower, 6.45

molecular target: VASP 1-114 WH1 (domain begin residue: 1, domain end residue: 114), P50552; assay: as above
Sequence (P50552 whole entry): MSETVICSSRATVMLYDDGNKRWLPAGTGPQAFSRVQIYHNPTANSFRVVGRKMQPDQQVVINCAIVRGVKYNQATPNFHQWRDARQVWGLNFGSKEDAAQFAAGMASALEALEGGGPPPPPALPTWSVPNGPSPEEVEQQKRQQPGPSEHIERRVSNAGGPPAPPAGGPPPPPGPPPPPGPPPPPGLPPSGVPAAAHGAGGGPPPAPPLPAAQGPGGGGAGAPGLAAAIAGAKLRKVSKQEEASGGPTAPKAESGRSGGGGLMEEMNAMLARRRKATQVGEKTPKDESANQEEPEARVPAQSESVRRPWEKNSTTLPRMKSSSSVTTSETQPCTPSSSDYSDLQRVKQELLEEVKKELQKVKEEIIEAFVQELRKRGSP
Outline: as §1

With IQDWPELPEVMMHWTL the “phage ELISA signal ratio” value was 9.17.

molecular target: UBE2D2 1-147 UQ_con (domain begin residue: 1, domain end residue: 147), P62837; assay: as above
Sequence (P62837 whole entry): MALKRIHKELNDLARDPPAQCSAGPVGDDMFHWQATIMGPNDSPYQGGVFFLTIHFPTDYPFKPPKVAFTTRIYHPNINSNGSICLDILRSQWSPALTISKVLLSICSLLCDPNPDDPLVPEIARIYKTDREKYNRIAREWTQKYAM
Outline: as §1

In the case of WGHDWMMEWNTLQPMS, the “phage ELISA signal ratio” value is reported as 4.08.
